# Results reported in PubChem BioAssay (NCI).
# The panel holds about 83,000 compounds, 20% with a hit somewhere; the sample as a whole holds those more often.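 Treatment: one concentration, 48 hours, 96-well format. Scoring: percent growth, with anything below 10 considered active.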 Active and inactive are the calls of the source.
# Test system: OVCAR-8 ovarian
# Assay: NCI-60 one-dose screen, 48 h (100 = growth as untreated, 0 = no growth, -100 = all killed)
# Details: 10 µM unless noted
# Procedure: Growth inhibition of the OVCAR-8 human tumor cell line is measured as a screen for anti-cancer activity. Cells are grown in 96 well plates and exposed to the test compound for 48 hours. Compounds are tested at a single concentration, which is 10^-5 M for most compounds. The reported endpoint is percent growth (GI% or GIPRCNT), where numbers from 0 - 100% represent growth inhibition, and numbers from -100% - 0 represent cell death. For example, a value of 40 represents 60% growth inhibition. A value of 0 means no net growth occurred over the course of the experiment. A value of -40 indicates 40% of cells at the beginning of the experiment died by the end of the experiment. A value of -100 means all cells are dead at the end of the experiment.
# NCI-60 Human Tumor Cell Lines Screen was performed using the standard one-dose NCI protocol, which is described in more detail at https://dtp.cancer.gov/discovery_development/nci-60/default.htm.
# Compounds with GIPRCNT values below 10 were considered active. Activity score was based on GIPRCNT using the following formula: […]
# Score is 0 for GIPRCNT values of 100 or above, 50 for GIPRCNT values of 0, and 100 for GIPRCNT values of -100.
row,SMILES,growth
1,Cc1ccc(-c2nc3ccccc3c(=O)n2/N=C/c2cccc3ccccc23)cc1,84.2% (inactive)
2,Cc1ccc(N2C3c4ccccc4N(S(=O)(=O)c4ccc(C)cc4)C2c2ccccc2N3S(=O)(=O)c2ccc(C)cc2)cc1,88.9% (inactive)
3,COc1cc(C2=NOC(c3cc(OC)c(OC)c(OC)c3)C2)ccc1OCCCCOc1cc2c(cc1OC)C(=O)N1CCC[C@H]1C=N2 (stereo not given in full),6.96% (active)
4,Oc1[nH]c2ccc(Cl)cc2c1/C=c1/ccc2c(c1)N=C(c1ccc(F)cc1)N=2,84.7% (inactive)
5,Clc1ccc(Nc2ncnc3c2sc2ncccc23)c(Cl)c1,4.31% (active)
6,CNCc1ccccc1CN(CC(=O)Nc1ccc2c(c1)CC1(C2)C(=O)Nc2ncccc21)C(=O)C(C)(C)C (stereo not given),98.9% (inactive)
7,Cc1c(C)c(C)c([N+](=O)[O-])c([N+](=O)[O-])c1C,102% (inactive)
8,CN(C)CCOc1nc2c3cccnc3cc(-c3cccc(Cl)c3)c2c2ncccc12,14.7% (inactive)
9,COc1ccc(/C(=C\c2cc(OC)c(OC)c(OC)c2)C(=O)N2CCN(c3ccccc3)CC2)cc1O,96.8% (inactive)
10,CN1CCN(Cc2ccc(NC(=O)c3cncc(C#Cc4cnc5cccnn45)c3)cc2C(F)(F)F)CC1,5.17% (active)
11,COc1ccc(NC(=O)/C=C/c2ccc(Cl)c(Cl)c2)cn1,61.1% (inactive)
12,Cc1nc2c(-c3cnc(N)nc3)nc(N3CCOCC3)nc2n1C(C)C,-8.95% (active)
13,CCCN(CCC)CC(O)COc1ccccc1C(=O)Nc1ccccc1 (stereo not given),84.3% (inactive)
14,CC(C)CC(NC(=O)C(CCCN=C(N)N)NC(=O)OCc1ccccc1)C(=O)NC(CNC(=O)/C=C/c1ccccc1)C(C)C (stereo not given),106% (inactive)
15,Cc1ccc(CSCc2ccc(C(=O)NC3CC3)o2)cc1,72% (inactive)
16,COc1cc(C2CC(c3ccc(Cl)cc3)=NN2C=O)ccc1OS(=O)(=O)c1ccc(C)cc1 (stereo not given),90.3% (inactive)
17,CC(C)c1ccc(Cn2ccc3c4c(N)nc(NC5CC5)nc4ccc32)cc1,-77.8% (active)
18,CC(C)N1CCN(c2ccncc2S(=O)(=O)N2CCN(C)CC2)CC1,103% (inactive)
19,O=c1[nH]c2cc(Cl)c(Cl)cc2o1,104% (inactive)
20,Cc1cc(Cl)c2ccc(N(C)C)cc2n1,102% (inactive)

row,SMILES,growth
1,O=C1OCC2=C1C(c1cccc(Br)c1)c1cc3c(cc1N2CCO)OCCO3 (stereo not given),9.03% (active)
2,COc1ccc(/C(=C\c2cc(OC)c(OC)c(OC)c2)C(=O)Nc2nc3ccc(Cl)cc3s2)cc1,94.1% (inactive)
3,O=C(Nc1ccccc1)C(CCCCN1C(=O)c2ccccc2C1=O)N1C(=O)c2ccccc2C1=O (stereo not given),103% (inactive)
4,O=C(Nc1ccc(OS(=O)(=O)c2ccc(F)cc2)cc1)C12CC3CC(CC(C3)C1)C2,72.4% (inactive)
5,COc1cc(NC(C)CCCN)c2ncccc2c1Sc1ccc(Cl)cc1 (stereo not given),33.3% (inactive)
6,NC(N)=N/N=C\c1ccc(OCc2ccccc2)cc1,89.1% (inactive)
7,O=C(C(=O)c1cccnc1)c1cccnc1,82.6% (inactive)
8,O=C1C=CC(=O)N1CO,110% (inactive)
9,C=CCOc1c(Br)cc(Br)cc1Br,74.3% (inactive)
10,COC(=O)c1ccc(NC(N)=NCCC(C)(C)c2ccc(C(F)(F)F)cc2)nc1,50.1% (inactive)
11,CN(CCO)c1ccc(N2Cc3ccccc3OC3=C2C(=O)c2c(O)ccc(O)c2C3=O)cn1,1.86% (active)
12,Cc1cc(C)c(C#N)c(SCC(=O)c2sc3c(C#N)c(C)cc(C)[n+]3c2[O-])n1,20.4% (inactive)
13,COc1ccc2[nH]cc(/C=C3\C(=O)Nc4ccccc43)c2c1,31.9% (inactive)
14,CCCCCCCCCCCCCCCCCC1=NC(C)(C)CN1C(C)(C)CO,-80.4% (active)
15,CCCCCc1c(C)[nH]c(/C=C2\N=C(c3ccc[nH]3)C=C2CC)c1C,-65.2% (active)
16,COc1ccc(C2C=C(c3ccc(Cl)cc3)N=C3SC=CN32)cc1 (stereo not given),104% (inactive)
17,Fc1ccc(-c2nnc(N3CCOCC3)c3ccccc23)cc1,111% (inactive)
18,CC(OC(=O)Nc1cccc(Cl)c1)C(=O)O (stereo not given),95.3% (inactive)
19,CCOC(=O)c1ccc(NCCC(=O)O)cc1,104% (inactive)
20,COc1ccccc1NC(=O)OCC12COCN1COC2,96% (inactive)
